Sampled rows, rich in hits. Any-hit rate of the full collection: about 32%.
CYP2C19 activ: increases human CYP2C19 enzyme activity | P33261 | recombinant CYP2C19, luciferin-H EGE luminescence; stronger effect = higher value; 0 = fully inhibited enzyme, 1 = untreated enzyme | activation factor at 5 µM | 96,000 tested, under 10 active | AID 1025;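 active = activation factor of at least 2 at 5 µM in the primary screen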
Target sequence (P33261 whole entry, looked up): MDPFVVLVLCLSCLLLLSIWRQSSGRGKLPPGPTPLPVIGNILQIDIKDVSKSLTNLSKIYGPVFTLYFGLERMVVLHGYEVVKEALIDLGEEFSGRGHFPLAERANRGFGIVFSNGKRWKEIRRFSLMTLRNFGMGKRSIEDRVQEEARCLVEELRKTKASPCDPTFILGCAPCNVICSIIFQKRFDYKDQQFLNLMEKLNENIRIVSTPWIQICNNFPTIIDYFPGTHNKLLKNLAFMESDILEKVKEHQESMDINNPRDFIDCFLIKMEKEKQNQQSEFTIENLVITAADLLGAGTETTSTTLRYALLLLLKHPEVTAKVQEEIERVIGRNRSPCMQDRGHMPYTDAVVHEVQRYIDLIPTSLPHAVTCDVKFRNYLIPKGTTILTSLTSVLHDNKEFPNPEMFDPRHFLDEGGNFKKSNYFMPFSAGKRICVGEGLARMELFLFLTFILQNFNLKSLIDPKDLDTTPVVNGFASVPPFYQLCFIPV
CYP2C9 inh: blocks human cytochrome P450 2C9. P11712. CYP2C9 Supersomes, luciferin-H conversion, luminescence. inhibition, % at 5 µM. actives 20% (n = 96,000). AID 777;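 active = blocking of liver enzyme CYP2C9 beyond about 50% at 5 µM, limit read from the data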
PostGolgi ctrl: yeast control strain growth, post-Golgi counter-screen; efflux-deficient yeast background strain, growth absorbance A615, 16 h; inhibition, % at 10 µM; actives 5% (n = 98,000)
PostGolgi yeast: growth inhibition of a yeast mutant, post-Golgi transport screen; post-Golgi transport phenotypic cell assay; inhibition, % at 10 µM; actives 0.9% (n = 98,000); AID 739;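 also: yeast cells grown in 1536-well plates; yeast grown about 18 h at 30C before absorbance read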
CYP2C9 act: activators of human CYP2C9. P11712. recombinant CYP2C9, luciferin-H conversion, luminescence; stronger effect = higher value; factor 1 = untreated enzyme, 0 = blocked. activation factor at 5 µM. actives 1.4% (n = 96,000);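 active = activation factor of 2 or more for CYP2C9 at a 5 µM dose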
CYP2C19 inhib: inhibitors of human CYP2C19; CYP2C19 Supersomes, luciferin-H EGE luminescence, 30 min; inhibition, % at 5 µM; AID 778; actives 21% (n = 96,000); P33261;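 active = CYP2C19 inhibition above a set limit at 5 µM in the primary screen, cut at about 50% in these data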
Large screens that a line does not name were inactive. Rule as the data show it, unless noted: active = inhibition above about 30%; inactive = the rest.

O=C1C(Cl)=C(N2CCOCC2)C(=O)N1CCc1ccccc1	CYP2C19 inhib 88
O=C1c2ccc(Oc3ccc4c(c3)C(=O)N(CCCO)C4=O)cc2C(=O)N1CCCO	none
COCCNS(=O)(=O)c1ccc(-c2ccc(C)cc2)cc1	CYP2C9 inh 93, CYP2C19 inhib 74
COc1ccccc1Cn1c(-c2ccccc2OC)nc2ccccc21	PostGolgi ctrl 48.5
COc1ccc(Br)cc1CNC(=O)C1CCCN(S(C)(=O)=O)C1 (stereo unspecified)	none
COc1ccc2ncn(-c3ccccc3)c2c1	CYP2C9 inh 55, CYP2C19 inhib 95
N#CCSc1ncnc2sc3c(c12)CCC3	none
CCCCN1C(=O)C(NC(=O)C2CC2)(C(F)(F)F)C2=C1CC(C)(C)CC2=O (stereo unspecified)	none
CS(=O)(=O)N(CC(=O)N1CCN(c2cccc(Cl)c2)CC1)C1CCCCC1	none
CCC(=O)Nc1nc2ccccc2n1Cc1ccc(C)cc1	CYP2C19 inhib 81
Cc1cc(/C=N/n2cnnc2)c(C)n1-c1cccc(Cl)c1	CYP2C9 inh 95.2, CYP2C19 inhib 99.4
Cn1nc(C(F)(F)F)c2cc(NC(=O)OCc3ccc(C(C)(C)C)cc3)sc21	CYP2C9 inh 52, PostGolgi ctrl 38
O=C(COC(=O)c1ccc(Br)o1)NCCCc1ccccc1	CYP2C9 inh 71
COC(=O)c1cccc(NC(=O)CSc2nc3cccnc3n2C)c1	CYP2C9 inh 58.6, CYP2C19 inhib 68.0
Cc1ccc(NC(=O)CSc2nnc(CSc3nc(C)cc(C)n3)n2Cc2ccco2)c(C)c1	none
COc1ccc(OC)c(NS(=O)(=O)c2ccc(NC(=O)C3COc4ccccc4O3)cc2)c1 (stereo unspecified)	CYP2C19 inhib 57.1
CC1CCN(C(=S)c2ccc3c(c2)OCO3)CC1	CYP2C19 inhib 99
CSc1nc(-c2ccco2)nn1S(C)(=O)=O	none
O=C(NC1CCCCCC1)C1CCN(C(=O)Cc2ccccc2)CC1	none
Cc1ccc(Nc2nc(N)nc(CSc3nccn3C)n2)cc1	none
O=C(COC(=O)c1cccc(S(=O)(=O)N2CCN(c3ccccc3)CC2)c1)NCc1ccco1	CYP2C19 inhib 78
COc1ccc(-c2nnc3n2N=C(c2ccccc2)CS3)cc1OC	CYP2C9 inh 76, CYP2C19 inhib 52 (no result: PostGolgi ctrl, PostGolgi yeast)
CN1CCC(=NNC(=O)C(=O)NC2CCCC2)CC1	none
O=C(CN1CCN(c2ccccn2)CC1)Nc1cccc(C(F)(F)F)c1	none
C/C(=N\NC(=O)C1CC1c1ccccc1)c1cccs1 (stereo unspecified)	CYP2C9 inh 51.4, CYP2C19 inhib 88.2
CCOC(=O)N1CCN(CC(=O)Nc2ccc(C)cc2)CC1	none
O=c1c2c3c(sc2n2cnnc2n1Cc1ccccc1)CN(Cc1ccccc1)CC3	CYP2C9 inh 74, CYP2C19 inhib 66 (no result: PostGolgi ctrl, PostGolgi yeast)
O=S(=O)(c1ccc(NCC2CCCCC2)nc1)N1CCOCC1	none
CCN(CCCNC(=O)c1[nH]c(C)c(C(C)=O)c1C)c1ccccc1	none
O=C(Nc1ccc(Cl)cc1)C(c1ccccc1)N(CCO)CCO (stereo unspecified)	CYP2C9 inh 66, CYP2C19 inhib 63
Cn1c(SCC(=O)N2CCCC2)nc2ccccc2c1=O	none
CCOC(=O)C1=C(c2ccccc2)NC(SCC(=O)Nc2ccc(C)cc2)=C(C#N)C1c1ccco1 (stereo unspecified)	CYP2C9 inh 65
Cc1ccc2[nH]c3c(N4CCCCCC4)ncnc3c2c1	none
O=C1C(Cl)=C(NCCc2ccccc2)C(=O)N1CCc1ccccc1	none
Cc1ccnc(SCC(=O)O)n1	none
CCOc1ccccc1-c1nc(-c2cccc(Br)c2)no1	none
O=C(CN1C(=O)NC2(CCCCCCC2)C1=O)NC(=O)NCc1ccco1	PostGolgi ctrl 38.5
Cc1ccc2[nH]c(=O)c(CN(Cc3ccc4c(c3)OCO4)Cc3nnnn3Cc3ccco3)cc2c1	CYP2C9 inh 99, CYP2C19 inhib 99
COc1ccc(COC(=O)Nc2cc3c(C(F)(F)F)nn(C)c3s2)cc1	none
COc1ccc(C(=O)Nn2c(SCC(=O)c3ccccc3)nc3ccccc3c2=O)cc1	none
CCc1ccccc1NC(=O)c1ccc(CN2CCC(Cc3ccccc3)CC2)cc1	CYP2C19 inhib 56
CCn1c(SCC(=O)OC(C)C)nnc1-c1cccc(Cl)c1	CYP2C19 inhib 54.8
Nc1nc(SCC(=O)N2CCCc3ccccc32)n(-c2ccccc2)n1	CYP2C19 inhib 75
O=C(CN1CCCN(S(=O)(=O)c2ccc(F)cc2)CC1)Nc1ccccc1Br	PostGolgi ctrl 41 (no result: CYP2C19 activ, CYP2C9 inh, CYP2C9 act, CYP2C19 inhib)
Cn1c(CSc2nc3ccccc3s2)n[nH]c1=S	CYP2C19 inhib 53.6
C=CCOC(=O)C1=C(C)N(C)C(=O)NC1c1cc2c(cc1Br)OCO2 (stereo unspecified)	CYP2C9 inh 71, CYP2C19 inhib 96
Cc1csc(NC(=O)CSc2nnc(-c3ccoc3C)n2Cc2ccco2)n1	CYP2C9 inh 88, CYP2C19 inhib 85
CC(/C=N/n1c(-c2ccccc2)n[nH]c1=S)=C\c1ccco1	none
COc1ccccc1N(CC(=O)NC1CCCCC1)S(C)(=O)=O	none
CC(C)NC(=O)C1CCCN(S(=O)(=O)c2cccs2)C1 (stereo unspecified)	CYP2C19 inhib 58
COc1ccc(-c2cc(CCCC(=O)NCCc3ccc(OC)cc3OC)no2)cc1	none (no result: CYP2C19 activ, CYP2C9 inh, CYP2C9 act, CYP2C19 inhib)
Cc1cc(C)nc(/N=C/c2c(O)n(C)c(=O)n(C)c2=O)n1	none (no result: PostGolgi ctrl, PostGolgi yeast)
Cc1cc(=O)c2ccccc2s1	none
Cc1occc1C(=O)NCCc1cccc(Cl)c1	CYP2C9 inh 64, CYP2C19 inhib 92
Nn1c(SC/C=C/c2ccccc2)nnc1-c1ccccn1	CYP2C19 inhib 61
CCCCn1c(O)c(C(CC)=Nc2ccc3c(c2)CCC3)c(=O)[nH]c1=O	none
Cc1ccc(C)c(N2CCN(C(c3ccncc3)c3nnnn3Cc3ccccc3)CC2)c1 (stereo unspecified)	CYP2C9 inh 93.0, CYP2C19 inhib 96.7
COC(=O)c1ccc(Cn2nc(C)cc2C)cc1	CYP2C19 inhib 93
COc1ccc(-c2cnc(OC(C)(C)C)nc2OC(C)(C)C)cc1OC	none
O=C(Nc1ccc2ccccc2c1)N1CCN(c2ncccc2C(F)(F)F)CC1	CYP2C19 inhib 70
COc1ccc(Cl)cc1NC(=O)N1CCN(S(C)(=O)=O)CC1	none
CCn1c(COc2cccc(C)c2)nnc1SCC(=O)N1CCCC1	none
COc1ccccc1NC(=O)c1ccccc1SC	CYP2C9 act 3.8
O=C(Cn1cnc2ccccc2c1=O)Nc1ccc2c(c1)CCC2	none
CCc1c(C)nc2ncnn2c1Nc1ccc(C#N)c(Cl)c1	none
COc1ccc(Nc2nccc(OC)c2C#N)cc1	none
O=C1NC2(Nc3ccccc31)C(=O)Nc1ccccc12 (stereo unspecified)	PostGolgi yeast 43.9
CCCCC(OC(=O)c1cc2occc2n1C)C(=O)NCC1CCCO1 (stereo unspecified)	none
